Source: PubChem BioAssay (EPA / NIEHS)
Results filed as inconclusive are left out. Some compounds were tested as several samples or in several runs, with calls that do not always agree. Activity calls are given as the source filed them. How the source made its calls, unless noted: active means hit-call score of the fitted dose curve at least 0.9, where 1 is the maximum; inactive means score below 0.9.

Key:
[1] = BSK_4H_Eotaxin3: BioMAP Diversity Plus: 4H Assay for Eotaxin 3 Biomarker Activity (AID 2283000); conditions: primary human endothelial cells (HUVEC); actives raise or lower the signal;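 on outcome: CCL26 protein level quantified by ELISA in parallel with SRB cytotoxicity check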
Method in brief: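 Chemicals were added to human umbilical vein endothelium cultures, and Eotaxin-3 was quantified by ELISA at 24 h. Values were derived by bidirectional fitting with DMSO serving as negative control and activity baseline.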

[2] = target: human Peroxisome Proliferator-activated Receptor alpha (PPARa), PPARA (gene 5465) (UniProt Q07869); experiment: ATG_PPARa_TRANS: Attagene TRANS-FACTORIAL HepG2 Assay for human Peroxisome Proliferator-activated Receptor alpha (PPARa) (AID 2283001; active means hit-call score of the fitted dose curve at least 0.9, where 1 is the maximum)
Sequence of human Peroxisome Proliferator-activated Receptor alpha (PPARa), PPARA (gene 5465) (Q07869 whole entry, looked up, the tested form may be a part): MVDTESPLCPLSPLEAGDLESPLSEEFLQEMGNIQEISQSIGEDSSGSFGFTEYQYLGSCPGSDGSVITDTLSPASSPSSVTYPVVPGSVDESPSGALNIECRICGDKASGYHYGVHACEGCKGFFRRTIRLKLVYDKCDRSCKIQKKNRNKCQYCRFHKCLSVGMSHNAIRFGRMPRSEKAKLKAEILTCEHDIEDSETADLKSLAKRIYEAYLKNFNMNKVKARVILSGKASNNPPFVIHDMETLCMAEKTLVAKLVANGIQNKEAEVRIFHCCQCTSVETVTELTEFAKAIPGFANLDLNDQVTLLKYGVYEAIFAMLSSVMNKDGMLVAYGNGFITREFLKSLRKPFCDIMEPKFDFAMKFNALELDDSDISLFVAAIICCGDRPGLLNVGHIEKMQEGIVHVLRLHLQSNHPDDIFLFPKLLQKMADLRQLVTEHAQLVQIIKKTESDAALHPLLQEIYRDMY
Method in brief: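 Read-out is fluorescence of reporter cDNA fragments resolved by capillary electrophoresis after RT-PCR. Human HepG2 liver cells carried transfected PPARa-Gal4 chimera and GAL4-UAS reporter units, treated 24 h; activity scored as increase over DMSO.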

[3] = target: human Peroxisome Proliferator-activated Receptor delta (PPARd), PPARD (gene 5467) (UniProt Q03181); experiment: ATG_PPARd_TRANS: Attagene TRANS-FACTORIAL HepG2 Assay for human Peroxisome Proliferator-activated Receptor delta (PPARd) (AID 2283002; active means hit-call score of the fitted dose curve at least 0.9, where 1 is the maximum)
Sequence of human Peroxisome Proliferator-activated Receptor delta (PPARd), PPARD (gene 5467) (Q03181 whole entry, looked up, the tested form may be a part): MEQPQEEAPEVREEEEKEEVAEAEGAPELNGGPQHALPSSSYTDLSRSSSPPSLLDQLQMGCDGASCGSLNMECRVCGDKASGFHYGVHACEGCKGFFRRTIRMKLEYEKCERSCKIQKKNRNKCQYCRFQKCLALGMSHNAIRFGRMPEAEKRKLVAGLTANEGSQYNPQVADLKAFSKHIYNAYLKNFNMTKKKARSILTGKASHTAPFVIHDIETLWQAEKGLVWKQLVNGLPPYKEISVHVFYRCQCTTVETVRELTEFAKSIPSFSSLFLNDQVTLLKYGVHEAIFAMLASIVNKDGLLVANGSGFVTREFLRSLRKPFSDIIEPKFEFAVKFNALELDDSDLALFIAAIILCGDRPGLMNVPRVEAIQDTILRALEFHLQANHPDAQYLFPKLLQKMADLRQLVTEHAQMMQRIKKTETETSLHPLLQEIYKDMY
Method in brief: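 Transient HepG2 transfection (multiple GAL4-UAS RTUs, chimeric receptor-Gal4); 24 h dosing; total RNA → oligo(dT) RT → PCR → 6-FAM primer extension → HpaI cut → CE. Positive direction vs DMSO.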

[4] = read-out: Intercellular Adhesion Molecule 1 (ICAM1), ICAM1 (gene 3383); experiment: BSK_3C_ICAM1: BioMAP Diversity Plus: 3C Assay for Intercellular Adhesion Molecule 1 (ICAM1) Biomarker Activity (AID 2283003); conditions: primary human endothelial cells (HUVEC); actives raise or lower the signal
Method in brief: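 ICAM-1 levels measured by ELISA after HUVEC cultures in the 3C system had been dosed for 24 h. Gain or loss of signal relative to DMSO was fitted in both directions.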

[5] = target: Retinoic acid receptor alpha (Homo sapiens) (UniProt P10276); experiment: ATG_RARa_TRANS: Attagene TRANS-FACTORIAL HepG2 Assay for human Retinoic Acid Receptor alpha (RARa) (AID 2283005; active means hit-call score of the fitted dose curve at least 0.9, where 1 is the maximum)
Sequence of Retinoic acid receptor alpha (Homo sapiens) (P10276 whole entry, looked up, the tested form may be a part): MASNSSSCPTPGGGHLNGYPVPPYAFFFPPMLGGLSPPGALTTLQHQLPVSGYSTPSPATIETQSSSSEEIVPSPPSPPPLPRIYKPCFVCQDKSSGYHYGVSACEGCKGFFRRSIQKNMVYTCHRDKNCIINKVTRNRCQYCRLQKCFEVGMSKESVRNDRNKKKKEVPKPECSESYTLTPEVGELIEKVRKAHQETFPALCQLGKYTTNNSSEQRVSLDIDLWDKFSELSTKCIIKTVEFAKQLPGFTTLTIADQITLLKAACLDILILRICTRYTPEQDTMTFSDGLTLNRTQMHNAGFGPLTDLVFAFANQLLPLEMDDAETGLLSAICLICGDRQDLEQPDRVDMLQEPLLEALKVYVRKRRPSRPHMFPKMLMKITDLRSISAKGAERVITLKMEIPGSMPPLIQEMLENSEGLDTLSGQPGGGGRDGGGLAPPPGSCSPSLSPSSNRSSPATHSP
Method in brief: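 Reporter transcripts, measured by RT-PCR with fluorescent labeling and capillary electrophoresis after 24 h dosing, reflect activity of an exogenous human RARa–GAL4 fusion in transiently transfected HepG2. Fitted for increase relative to DMSO.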

[6] = BSK_3C_Proliferation: Cell Proliferation Assessment in the BioMAP Diversity Plus: 3C Assay (AID 2283006); conditions: primary human endothelial cells (HUVEC);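 on AC50: potency may reflect either rise or fall in cell number versus DMSO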
Method in brief: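 Read-out is total protein by SRB absorbance at 560 nm, taken as a proxy for relative cell number. Primary human umbilical vein endothelium cultured below confluence was dosed for 48 h, TCA-fixed and SRB-stained; curves were fitted bidirectionally versus DMSO.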

[7] = target: Peroxisome proliferator-activated receptor gamma (Homo sapiens) (UniProt P37231); experiment: ATG_PPARg_TRANS: Attagene TRANS-FACTORIAL HepG2 Assay for human Peroxisome Proliferator-activated Receptor-gamma (PPARg) (AID 2283007; active means hit-call score of the fitted dose curve at least 0.9, where 1 is the maximum)
Sequence of Peroxisome proliferator-activated receptor gamma (Homo sapiens) (P37231 whole entry, looked up, the tested form may be a part): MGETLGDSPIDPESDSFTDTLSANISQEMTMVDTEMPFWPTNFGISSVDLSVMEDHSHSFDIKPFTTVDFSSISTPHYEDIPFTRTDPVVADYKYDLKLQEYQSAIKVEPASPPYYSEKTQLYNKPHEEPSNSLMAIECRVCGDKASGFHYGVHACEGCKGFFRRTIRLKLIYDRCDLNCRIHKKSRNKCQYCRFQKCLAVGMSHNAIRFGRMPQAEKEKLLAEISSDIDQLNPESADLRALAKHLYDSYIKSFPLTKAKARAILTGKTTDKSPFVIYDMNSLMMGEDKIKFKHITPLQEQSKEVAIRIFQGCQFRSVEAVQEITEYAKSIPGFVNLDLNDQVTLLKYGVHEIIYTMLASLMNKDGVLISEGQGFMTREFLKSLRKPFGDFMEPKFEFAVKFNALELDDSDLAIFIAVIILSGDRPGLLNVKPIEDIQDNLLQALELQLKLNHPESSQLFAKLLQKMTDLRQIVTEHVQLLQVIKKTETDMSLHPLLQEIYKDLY
Method in brief: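 HepG2 cells are transiently transfected with GAL4-UAS reporter units driven by chimeric NR-Gal4 fusions and dosed for 24 h. Reporter mRNA is quantified by RT-PCR, 6-FAM labelling, HpaI digestion and capillary electrophoresis. Induction is scored against DMSO.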

[8] = target: Nuclear receptor subfamily 1 group I member 2 (Homo sapiens) (UniProt O75469); experiment: ATG_PXR_TRANS: Attagene TRANS-FACTORIAL HepG2 Assay for human Pregnane X Receptor (PXR) (AID 2283008; active means hit-call score of the fitted dose curve at least 0.9, where 1 is the maximum)
Sequence of Nuclear receptor subfamily 1 group I member 2 (Homo sapiens) (O75469 whole entry, looked up, the tested form may be a part): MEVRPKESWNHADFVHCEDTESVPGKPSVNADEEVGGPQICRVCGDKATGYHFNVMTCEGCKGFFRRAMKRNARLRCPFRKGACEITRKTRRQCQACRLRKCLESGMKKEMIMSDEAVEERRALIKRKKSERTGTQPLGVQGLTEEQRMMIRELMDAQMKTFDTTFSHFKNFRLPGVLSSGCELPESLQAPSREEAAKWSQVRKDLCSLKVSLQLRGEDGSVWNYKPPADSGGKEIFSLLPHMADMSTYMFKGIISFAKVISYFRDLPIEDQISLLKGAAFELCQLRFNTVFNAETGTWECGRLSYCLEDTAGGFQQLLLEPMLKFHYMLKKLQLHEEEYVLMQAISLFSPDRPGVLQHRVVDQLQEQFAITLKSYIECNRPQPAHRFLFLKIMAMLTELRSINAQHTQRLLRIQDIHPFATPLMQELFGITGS
Method in brief: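 HepG2 cells transiently transfected with GAL4-UAS reporter units and PXR-Gal4 chimera, exposed 24 h. Reporter mRNA quantified by RT-PCR, fluorescent labelling, HpaI digestion and capillary electrophoresis; gain of signal vs DMSO.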

[9] = target: human Retinoic Acid Receptor gamma (RARg), RARG (gene 5916) (UniProt P13631); experiment: ATG_RARg_TRANS: Attagene TRANS-FACTORIAL HepG2 Assay for human Retinoic Acid Receptor gamma (RARg) (AID 2283009; active means hit-call score of the fitted dose curve at least 0.9, where 1 is the maximum)
Sequence of human Retinoic Acid Receptor gamma (RARg), RARG (gene 5916) (P13631 whole entry, looked up): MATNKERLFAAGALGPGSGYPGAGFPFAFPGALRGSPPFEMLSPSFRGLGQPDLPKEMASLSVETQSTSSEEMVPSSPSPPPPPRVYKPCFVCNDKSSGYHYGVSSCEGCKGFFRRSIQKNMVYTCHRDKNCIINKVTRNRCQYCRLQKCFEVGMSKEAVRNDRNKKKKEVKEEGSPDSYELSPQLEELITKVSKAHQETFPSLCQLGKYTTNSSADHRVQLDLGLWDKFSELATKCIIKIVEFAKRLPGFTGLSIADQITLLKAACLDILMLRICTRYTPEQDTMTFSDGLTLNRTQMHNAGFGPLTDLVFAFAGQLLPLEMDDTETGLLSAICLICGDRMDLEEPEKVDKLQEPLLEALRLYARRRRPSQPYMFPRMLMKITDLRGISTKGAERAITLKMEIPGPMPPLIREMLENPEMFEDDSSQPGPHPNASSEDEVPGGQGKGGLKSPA
Method in brief: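 Transient transfection of HepG2 with multi-reporter constructs, then 24 h chemical treatment. Total RNA isolated, reverse-transcribed, PCR-amplified, fluorescently labelled and resolved by capillary electrophoresis; activity scored as mRNA induction versus DMSO.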

[10] = target: human RAR-related Orphan Receptor beta (RORb), RORB (gene 6096) (UniProt Q92753); experiment: ATG_RORb_TRANS: Attagene TRANS-FACTORIAL HepG2 Assay for human RAR-related Orphan Receptor beta (RORb) (AID 2283010; active means hit-call score of the fitted dose curve at least 0.9, where 1 is the maximum)
Sequence of human RAR-related Orphan Receptor beta (RORb), RORB (gene 6096) (Q92753 whole entry, looked up, the tested form may be a part): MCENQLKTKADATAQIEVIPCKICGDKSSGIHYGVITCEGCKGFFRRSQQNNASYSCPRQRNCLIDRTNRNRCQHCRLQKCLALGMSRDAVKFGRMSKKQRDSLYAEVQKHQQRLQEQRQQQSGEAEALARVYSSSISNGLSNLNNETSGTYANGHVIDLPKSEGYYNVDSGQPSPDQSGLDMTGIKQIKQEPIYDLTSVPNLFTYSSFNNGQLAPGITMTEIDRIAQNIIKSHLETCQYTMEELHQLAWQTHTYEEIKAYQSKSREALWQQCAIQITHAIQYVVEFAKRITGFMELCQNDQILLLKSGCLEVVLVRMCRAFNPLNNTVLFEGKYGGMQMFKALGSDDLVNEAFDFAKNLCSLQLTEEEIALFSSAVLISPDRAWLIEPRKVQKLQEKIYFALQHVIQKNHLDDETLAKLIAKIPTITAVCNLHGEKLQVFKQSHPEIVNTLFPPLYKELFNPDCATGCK
Method in brief: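 Readout is reporter-gene mRNA induction, detected as fluorescence after RT-PCR and capillary electrophoresis, fitted for gain of signal against DMSO controls. Transiently transfected HepG2 liver cells carrying GAL4-UAS reporter constructs were treated for 24 hours.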

[11] = target: Retinoic acid receptor RXR-alpha (Homo sapiens) (UniProt P19793); experiment: ATG_RXRa_TRANS: Attagene TRANS-FACTORIAL HepG2 Assay for human Retinoid X Receptor alpha (RXRa) (AID 2283012; active means hit-call score of the fitted dose curve at least 0.9, where 1 is the maximum)
Sequence of Retinoic acid receptor RXR-alpha (Homo sapiens) (P19793 whole entry, looked up, the tested form may be a part): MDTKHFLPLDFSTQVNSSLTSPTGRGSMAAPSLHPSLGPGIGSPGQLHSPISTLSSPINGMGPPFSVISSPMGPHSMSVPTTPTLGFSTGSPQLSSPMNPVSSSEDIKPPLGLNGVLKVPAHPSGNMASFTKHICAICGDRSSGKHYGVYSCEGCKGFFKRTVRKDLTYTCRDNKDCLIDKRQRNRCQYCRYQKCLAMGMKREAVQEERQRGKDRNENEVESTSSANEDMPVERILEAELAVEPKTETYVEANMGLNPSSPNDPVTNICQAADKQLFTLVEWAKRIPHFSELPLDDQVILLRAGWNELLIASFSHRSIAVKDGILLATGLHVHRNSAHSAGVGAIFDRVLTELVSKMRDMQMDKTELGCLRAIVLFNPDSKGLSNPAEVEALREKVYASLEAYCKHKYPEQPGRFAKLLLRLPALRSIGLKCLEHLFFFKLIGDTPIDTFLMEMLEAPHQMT
Method in brief: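 Transient transfection of human HepG2 with multiple GAL4-UAS reporter constructs; 24 h compound exposure; total RNA isolated, reverse-transcribed, PCR-amplified, 6-FAM labelled, HpaI-cut, resolved by capillary electrophoresis. Positive-direction fit versus DMSO.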

[12] = target: human Retinoid X Receptor beta (RXRb), RXRB (gene 6257) (UniProt P28702); experiment: ATG_RXRb_TRANS: Attagene TRANS-FACTORIAL HepG2 Assay for human Retinoid X Receptor beta (RXRb) (AID 2283013; active means hit-call score of the fitted dose curve at least 0.9, where 1 is the maximum)
Sequence of human Retinoid X Receptor beta (RXRb), RXRB (gene 6257) (P28702 whole entry, looked up, the tested form may be a part): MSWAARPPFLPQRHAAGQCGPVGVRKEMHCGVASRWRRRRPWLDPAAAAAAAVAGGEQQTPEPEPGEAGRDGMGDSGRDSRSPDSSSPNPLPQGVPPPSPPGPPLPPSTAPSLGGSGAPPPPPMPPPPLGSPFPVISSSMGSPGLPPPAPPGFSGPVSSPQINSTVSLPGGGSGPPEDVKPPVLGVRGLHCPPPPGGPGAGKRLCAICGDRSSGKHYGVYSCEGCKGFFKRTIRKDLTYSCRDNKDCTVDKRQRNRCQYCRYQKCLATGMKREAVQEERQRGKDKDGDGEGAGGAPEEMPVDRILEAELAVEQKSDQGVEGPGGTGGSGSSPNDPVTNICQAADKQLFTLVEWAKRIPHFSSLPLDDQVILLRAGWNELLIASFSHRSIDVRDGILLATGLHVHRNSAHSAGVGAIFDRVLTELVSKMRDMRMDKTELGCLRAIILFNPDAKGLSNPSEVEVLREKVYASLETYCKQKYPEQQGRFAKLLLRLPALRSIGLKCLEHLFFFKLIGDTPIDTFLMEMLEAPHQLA
Method in brief: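 Transfect HepG2 with GAL4-UAS multi-reporter constructs (chimeric NR-Gal4, TRANS format); dose compound 24 h; isolate RNA, RT-PCR, FAM primer extension, HpaI digest; quantify by capillary electrophoresis; positive direction vs DMSO.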

[13] = read-out: E-selectin (Homo sapiens) (UniProt P16581); experiment: BSK_3C_Eselectin: BioMAP Diversity Plus: 3C Assay for Eselectin Biomarker Activity (AID 2283015); conditions: primary human endothelial cells (HUVEC); actives raise or lower the signal;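 further: cell surface E-selectin protein quantified by ELISA 24 h after dosing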
Method in brief: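 ELISA read-out of E-selectin on endothelial monolayers after 24 h chemical treatment. Human umbilical vein primary cells served as the system, with DMSO defining baseline activity for bidirectional fitting.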

[14] = read-out: Interleukin-1 alpha (IL1a), IL1A (gene 3552); experiment: BSK_BE3C_IL1a: BioMAP Diversity Plus: BE3C Assay for Interleukin-1 alpha (IL1a) Biomarker Activity (AID 2283016); conditions: primary human bronchial epithelial cells; actives raise or lower the signal
Method in brief: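 BE3C primary human bronchial epithelium; cpd 24 h; IL-1a by ELISA; bidirectional fit vs DMSO; parallel SRB (0.1% SRB, 10% TCA fix, 560 nm) for cytotoxicity.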

[15] = read-out: Monocyte Chemoattractant Protein-1 (MCP1), CCL2 (gene 6347); experiment: BSK_3C_MCP1: BioMAP Diversity Plus: 3C Assay for Monocyte Chemoattractant Protein-1 (MCP1) Biomarker Activity (AID 2283017); conditions: primary human endothelial cells (HUVEC); actives raise or lower the signal
Method in brief: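 ELISA read-out of MCP-1 from human umbilical vein endothelial cell cultures harvested 24 h post-dosing. Gain or loss of signal was fitted relative to DMSO.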

[16] = read-out: Monocyte Chemoattractant Protein-1 (MCP1), CCL2 (gene 6347); experiment: BSK_4H_MCP1: BioMAP Diversity Plus: 4H Assay for Monocyte Chemoattractant Protein-1 (MCP1) Biomarker Activity (AID 2283018); conditions: primary human endothelial cells (HUVEC); actives raise or lower the signal
Method in brief: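 ELISA read-out of MCP-1 from human vascular endothelial primary cells taken at 24 hours after compound exposure. Activity was fitted in both directions relative to DMSO, which served as negative control.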

[17] = read-out: Human Leukocyte Antigen - DR isotype (HLADR), HLA-DRA (gene 3122); experiment: BSK_3C_HLADR: BioMAP Diversity Plus: 3C Assay for Human Leukocyte Antigen - DR isotype (HLADR) Biomarker Activity (AID 2283019); conditions: primary human endothelial cells (HUVEC); actives raise or lower the signal;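 on outcome: ELISA of cell-surface HLA-DR on HUVEC 24 h after dosing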
Method in brief: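 ELISA readout of surface HLA-DR on human umbilical vein endothelium, taken 24 h after chemical treatment. Gain- and loss-of-signal were both fitted relative to DMSO.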

[18] = target: human Retinoic Acid Receptor beta (RARb), RARB (gene 5915) (UniProt P10826); experiment: ATG_RARb_TRANS: Attagene TRANS-FACTORIAL HepG2 Assay for human Retinoic Acid Receptor beta (AID 2283004; active means hit-call score of the fitted dose curve at least 0.9, where 1 is the maximum)
Method in brief: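 Transient transfection of HepG2 with multiple reporter units → chemical dosing, 24 h → total RNA isolation → RT with oligo(dT) → reporter-specific PCR, 6-FAM primer extension, HpaI digest → capillary electrophoresis. Positive direction vs DMSO control.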

Sequence of E-selectin (Homo sapiens) (P16581 whole entry, looked up): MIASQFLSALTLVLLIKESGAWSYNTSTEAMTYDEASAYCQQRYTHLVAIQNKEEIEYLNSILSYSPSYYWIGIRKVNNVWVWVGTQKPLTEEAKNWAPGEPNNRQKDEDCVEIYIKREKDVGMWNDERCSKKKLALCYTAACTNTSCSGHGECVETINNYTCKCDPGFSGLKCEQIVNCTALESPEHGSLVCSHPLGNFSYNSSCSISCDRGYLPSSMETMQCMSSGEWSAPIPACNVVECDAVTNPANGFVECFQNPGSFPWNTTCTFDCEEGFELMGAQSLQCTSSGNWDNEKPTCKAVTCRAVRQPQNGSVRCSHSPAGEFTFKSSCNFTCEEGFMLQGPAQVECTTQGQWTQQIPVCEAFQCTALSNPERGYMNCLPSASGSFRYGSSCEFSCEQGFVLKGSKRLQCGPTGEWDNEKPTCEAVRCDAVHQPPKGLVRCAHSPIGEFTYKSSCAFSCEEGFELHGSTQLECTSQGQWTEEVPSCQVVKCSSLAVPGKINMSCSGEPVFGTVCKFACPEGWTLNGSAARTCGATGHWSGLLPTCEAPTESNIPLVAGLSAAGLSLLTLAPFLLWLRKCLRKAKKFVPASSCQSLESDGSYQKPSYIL

With `FC(F)(F)C(F)(F)C(F)(F)C(F)(F)C(F)(F)C(F)(F)C(F)(F)C(F)(F)F` the outcome [1] was “inactive”, the outcome [2] was “inactive” and the outcome [3] was “inactive”. The outcome [4] was “inactive”, the outcome [5] was “inactive” and the outcome [6] was “inactive”. For the same compound, the outcome [7] was “inactive”, the outcome [8] was “inactive” and the outcome [9] was “inactive”. For the same compound, the outcome [10] was “inactive”, the outcome [11] was “inactive” and the outcome [12] was “inactive”. For the same compound, the outcome [13] was “inactive”, the outcome [14] was “inactive” and the outcome [15] was “inactive”. The outcome [16] was “inactive” and the outcome [17] was “inactive”.
For `C#C[C@]1(O)CC[C@H]2[C@@H]3CCc4cc(OC)ccc4[C@H]3CC[C@@]21C`, the AC50 [1] was 2.22 µM (active), the outcome [2] was “inactive” and the outcome [4] was “inactive”. For the same compound, the outcome [18] was “inactive”, the AC50 [6] was 31.1 µM (active) and the outcome [7] was “inactive”. For the same compound, the outcome [9] was “inactive”, the outcome [11] was “inactive” and the outcome [12] was “inactive”. The outcome [13] was “inactive”, the AC50 [14] was 0.998 µM (active) and the outcome [15] was “inactive”. The outcome [16] was “inactive” and the AC50 [17] was 31.2 µM (active).
For `NC(=O)C(F)(F)C(F)(F)C(F)(F)C(F)(F)F`, the outcome [1] was “inactive”, the outcome [2] was “inactive” and the outcome [4] was “inactive”. For the same compound, the outcome [6] was “inactive”, the outcome [7] was “inactive” and the outcome [10] was “inactive”. The outcome [13] was “inactive”, the outcome [14] was “inactive” and the outcome [15] was “inactive”. For the same compound, the outcome [16] was “inactive” and the outcome [17] was “inactive”.
In the case of `C=C(C)C(=O)OCCC(F)(F)C(F)(F)C(F)(F)C(F)(F)C(F)(C(F)(F)F)C(F)(F)F`, the outcome [1] is reported as “inactive”, the outcome [3] is reported as “inactive” and the outcome [4] is reported as “inactive”. For the same compound, the outcome [5] was “inactive”, the outcome [6] was “inactive” and the outcome [7] was “inactive”. For the same compound, the outcome [8] was “inactive”, the outcome [11] was “inactive” and the outcome [12] was “inactive”. The outcome [13] was “inactive”, the outcome [14] was “inactive” and the outcome [15] was “inactive”. For the same compound, the outcome [16] was “inactive” and the outcome [17] was “inactive”.
In the case of `CS(C)(=O)=O`, the outcome [1] is reported as “inactive”, the outcome [2] is reported as “inactive” and the outcome [4] is reported as “inactive”. The outcome [6] was “inactive”, the outcome [11] was “inactive” and the outcome [13] was “inactive”. For the same compound, the outcome [14] was “inactive”, the outcome [15] was “inactive” and the outcome [16] was “inactive”. The outcome [17] was “inactive”.
With `FC(F)(F)C(F)(F)C(F)(F)C(F)(F)C(F)(F)C(F)(F)C(F)(F)Br` the outcome [1] was “inactive”, the outcome [3] was “inactive” and the outcome [4] was “inactive”. For the same compound, the outcome [5] was “inactive”, the outcome [6] was “inactive” and the outcome [7] was “inactive”. The outcome [8] was “inactive”, the outcome [9] was “inactive” and the outcome [11] was “inactive”. For the same compound, the outcome [13] was “inactive”, the outcome [14] was “inactive” and the outcome [15] was “inactive”. The outcome [16] was “inactive” and the outcome [17] was “inactive”.
In the case of `O=C(O)C(F)(F)C(F)(F)F`, the outcome [1] is reported as “inactive”, the outcome [3] is reported as “inactive” and the outcome [4] is reported as “inactive”. The outcome [5] was “inactive”, the outcome [6] was “inactive” and the outcome [7] was “inactive”. The outcome [8] was “inactive”, the outcome [10] was “inactive” and the outcome [11] was “inactive”. The outcome [13] was “inactive”, the outcome [14] was “inactive” and the AC50 [15] was 23 µM (active). The outcome [15] was “inactive”, the outcome [16] was “inactive” and the outcome [17] was “inactive”.
For `C=CC(F)(F)C(F)(F)C(F)(F)C(F)(F)C(F)(F)C(F)(F)C(F)(F)C(F)(F)F`, the outcome [1] was “inactive”, the outcome [3] was “inactive” and the outcome [4] was “inactive”. The outcome [5] was “inactive”, the outcome [6] was “inactive” and the outcome [7] was “inactive”. For the same compound, the outcome [9] was “inactive”, the outcome [10] was “inactive” and the outcome [11] was “inactive”. For the same compound, the outcome [13] was “inactive”, the outcome [14] was “inactive” and the outcome [15] was “inactive”. The outcome [16] was “inactive” and the outcome [17] was “inactive”.
